About 10,000 (3%) of roughly 330,000 compounds were called active. The sample as a whole holds a higher share of actives than the screen did. Values without a mark were called inactive.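 The calls were made as follows: active = inhibition of at least 50% at 8 µM in the primary screen; inactive = the rest.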

In the assay the target is Protein Mdm4 (Homo sapiens) + E3 ubiquitin-protein ligase Mdm2 (Homo sapiens) (UniProt O15151+Q00987). In words: inhibitors of human Mdm2-MdmX association, primary screen, cell-based, luminescence, split luciferase, SaOS-2, uHTS (AID 485346). To be noted: SaOS-2 split-luciferase Mdm2/MdmX complementation, at 8 µM, hits give high values.
Sequence of Protein Mdm4 (Homo sapiens) + E3 ubiquitin-protein ligase Mdm2 (Homo sapiens) (O15151 whole entry, looked up): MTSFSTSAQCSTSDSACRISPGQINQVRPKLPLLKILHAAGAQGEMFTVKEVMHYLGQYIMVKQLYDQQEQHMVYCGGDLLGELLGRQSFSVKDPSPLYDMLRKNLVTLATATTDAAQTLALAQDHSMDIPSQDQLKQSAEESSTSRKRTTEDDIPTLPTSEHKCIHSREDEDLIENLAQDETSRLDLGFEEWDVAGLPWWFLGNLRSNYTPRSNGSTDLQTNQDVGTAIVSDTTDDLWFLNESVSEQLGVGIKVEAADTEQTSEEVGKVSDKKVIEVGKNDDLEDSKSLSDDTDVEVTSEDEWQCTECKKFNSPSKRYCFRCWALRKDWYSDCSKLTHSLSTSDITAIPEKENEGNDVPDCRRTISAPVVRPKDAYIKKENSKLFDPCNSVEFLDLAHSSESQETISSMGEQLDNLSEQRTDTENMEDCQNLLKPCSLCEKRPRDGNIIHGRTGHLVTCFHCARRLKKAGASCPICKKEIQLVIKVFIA
Sequence of Protein Mdm4 (Homo sapiens) + E3 ubiquitin-protein ligase Mdm2 (Homo sapiens) (Q00987 whole entry, looked up): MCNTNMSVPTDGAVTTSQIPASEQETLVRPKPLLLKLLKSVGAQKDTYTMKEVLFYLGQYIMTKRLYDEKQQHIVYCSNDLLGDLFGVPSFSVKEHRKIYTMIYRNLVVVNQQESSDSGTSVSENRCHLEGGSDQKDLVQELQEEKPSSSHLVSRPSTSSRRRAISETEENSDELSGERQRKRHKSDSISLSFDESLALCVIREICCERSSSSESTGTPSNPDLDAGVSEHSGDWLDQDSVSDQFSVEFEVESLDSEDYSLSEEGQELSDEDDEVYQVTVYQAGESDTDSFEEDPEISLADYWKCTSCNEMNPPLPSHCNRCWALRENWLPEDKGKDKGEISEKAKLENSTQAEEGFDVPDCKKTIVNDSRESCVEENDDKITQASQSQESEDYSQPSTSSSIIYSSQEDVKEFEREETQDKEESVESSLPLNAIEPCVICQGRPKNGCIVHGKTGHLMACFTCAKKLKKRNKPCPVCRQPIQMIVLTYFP
As for `COc1ccc(/C=C2\SC(=S)N(CCCC(=O)NC3CCCC3)C2=O)cc1OC`, the inhibition was 42.6%. The result for `CC(C)NC(=O)CCCn1c(=S)[nH]c2cc3c(cc2c1=O)OCO3` reads -5.62%; that for `Cc1ccc(CNC(=O)c2c(-c3ccccc3)noc2C)cc1`, -12.1%; that for `CC(C)CC(CCc1ccccc1)OS(N)(=O)=O` (stereo unspecified), -32.9%. In the case of `COc1cc([N+](=O)[O-])ccc1NC(=O)COC(=O)CCOc1ccc(C)cc1` it was 57.2% (active). `Brc1cc(Br)c(Oc2cc(Br)c(Br)cc2Br)cc1Br`: the inhibition was 15.4%. In the case of `O=[N+]([O-])c1ccccc1/C=C/CN1CCCC(CO)C1` (stereo unspecified) it was 3.12%; in that of `Cc1ccccc1C(=O)N1CCN(c2ccc(NC(=O)c3cccs3)cc2)CC1`, 53.9% (active). The result for `CCCn1c2ccccc2c2cnn(CC(=O)NCCCN3CCCCC3CC)c(=O)c21` (stereo unspecified) reads 24%.

In the case of `O=C(COC(=O)c1cc(-c2cccs2)nn1-c1ccccc1)Nc1cc([N+](=O)[O-])ccc1Cl`, the inhibition was -2.96%. On to `Cc1onc(-c2ccc(Cl)cc2)c1-c1ccnn1S(=O)(=O)c1ccc(Cl)cc1`, for which the inhibition is 16.6%. The result for `COc1cccc(CNCCc2c[nH]c3ccccc23)c1OCc1ccccc1F` reads 92.8% (active); that for `Cc1ccc(C(=O)NCCc2nnc(SCC(=O)Nc3cccc(C(=O)O)c3)n2C)cc1`, -17.8%; that for `COc1cccc(NC(=O)[C@H](Cc2c[nH]c3ccccc23)NC(=O)[C@@H]2Cc3ccccc3CN2)c1`, 94.4% (active). In the case of `CN(CC(=O)NC(=O)Nc1ccccc1F)Cc1ccccc1` it was -18%.

For `O=P(O)(CN1CCCCCC1)C1Cc2ccccc2C1`, the inhibition is 10.7%. In the case of `CCCNC(=O)OC[C@H]1O[C@H](CCO/N=C/[C@@H](NS(=O)(=O)c2ccc(C)cc2)[C@H](C)/C=C/CC(=O)OC)C=C[C@@H]1Oc1ccc(OC)cc1` it was 20.8%; in that of `Cc1cccc(-c2oc3ccc(-c4ccc5c(c4)OCO5)cc3c2C#Cc2cncn2C)c1`, 62.2% (active). The result for `COc1ccccc1N1CCN(c2ccc([N+](=O)[O-])nc2)CC1` reads 16.1%; that for `C/C=C/c1ccc(OCCCCN2CCC(C)CC2)c(OC)c1`, -26%. The result for `CCCOc1ccc(C2NC(=O)NC(c3ccccc3)=C2C(C)=O)cc1OCC` (stereo unspecified) reads 14.8%. `Cc1ccc(C(=O)NN(CCC#N)C2=NS(=O)(=O)c3ccccc32)cc1`: the inhibition was 6.64%. In the case of `Cc1[nH]n(-c2ccc([N+](=O)[O-])cc2)c(=O)c1C=NCCN1CCN(C(=O)c2ccccc2F)CC1` it was -5.19%.

`O=C(C1CCN(C2CCN(Cc3ccc4cc(F)ccc4n3)CC2)CC1)N1CCCC1`: the inhibition is 6.09%. The result for `COCc1cc(C)nc2sc(C(=O)NC3CCCCC3)c(N)c12` reads 7.84%; that for `COc1ccc(N2CCN(C(=O)CNS(=O)(=O)c3ccc(C)c(C)c3)CC2)cc1`, -7.3%. In the case of `COc1cc(C)cc(CN2CCC(Cc3ccccc3)CC2)c1O` it was -29.4%; in that of `COCCN1C(=O)N[C@@H](c2ccccc2)C(C(=O)OC)=C1C`, -16.5%. `Cc1cc(C)nc(N/N=C/c2c(CO)cnc(C)c2O)n1`: the inhibition is 27.1%.

As to `Cc1c(Cl)c([N+](=O)[O-])nn1Cc1ccc(C(=O)N/N=C\c2cc(Cl)ccc2O)o1`, the inhibition was 68.9% (active). The result for `Cc1ccc(-c2csc(-c3cc(C)on3)n2)cc1` reads -47.3%; that for `Cc1ccc(S(=O)(=O)NCCC(=O)OCC(=O)N(C)c2ccccc2)cc1`, -1.91%; that for `COc1ccc(OC)c(S(=O)(=O)NCCC(C)C)c1`, 22.1%. In the case of `COC(=O)Cn1cc(/C=C/[N+](=O)[O-])c2ccccc21` it was 23.4%; in that of `CN(C)CCCN(C(=O)c1ccc(S(=O)(=O)N2CCCc3ccccc32)cc1)c1nc2ccc(F)cc2s1`, 76% (active); in that of `Cc1cc(C)n(CCNCc2c(C(=O)N3C[C@@H](C)O[C@@H](C)C3)nc3ccc(Cl)cn23)n1`, 6.66%. The result for `O=C(NC(=S)Nc1ccc2oc(=O)ccc2c1)c1ccc(-c2cccc(Cl)c2Cl)o1` reads 80.7% (active); that for `Cc1ccc2nc(-c3ccccn3)cc(C(=O)Nc3ccc4c(c3)OCO4)c2c1`, 28.8%; that for `OCC[C@H]1C[C@@H](O)[C@H](O)[C@]2(OCCCc3ccccc32)O1`, 8.75%.

For `CN[C@H](C(=O)NC[C@H]1O[C@@H](n2cnc3c(N)ncnc32)[C@H](O)[C@@H]1O)[C@@H](C)OCc1ccccc1`, the inhibition was 16.8%. Regarding `COc1ccc(OCC(=O)NNC(=O)C2CCC2)cc1`, the inhibition is 4.55%.

For `O=C(/C=C/c1ccccc1[N+](=O)[O-])OCC(=O)N1CCCC1`, the inhibition was 15%. In the case of `CC(C)(C)C1CCC(C(=O)Nc2cccnc2)CC1` (stereo unspecified), the inhibition is 19%. The result for `O=C(/C(=C/c1cccc(Cl)c1)c1nc2ccccc2[nH]1)c1ccccc1` reads 100% (active); that for `CCOC(CNC(=O)C1CCN(S(=O)(=O)c2ccc3nc4c(c(C(=O)O)c3c2)CC(C)CC4)CC1)OCC` (stereo unspecified), 14.5%; that for `CN1C(=O)C2(OCCCO2)c2cc(Cl)ccc21`, 2.45%. `COc1nc(N=C(N)N)nc2c(C)cccc12`: the inhibition was 22.9%.

`N#Cc1ccc(C(=O)Nc2cccc3cccnc23)c(F)c1`: the inhibition is 56.2% (active). On to `Nc1cccc2c1C(=O)N(Cc1nnc(-c3ccccc3Br)o1)C2=O`, for which the inhibition was 2.07%. As to `CCOc1cc(C(=O)N2CCc3cc(OC)c(OC)cc3C2)ccc1OC(F)F`, the inhibition is 51% (active). Take `O=C(Nc1ccc(Br)cc1)c1cccc(NC(=O)C2C3CC4OC(=O)C2C4C3)c1` (stereo unspecified): the inhibition is 8.16%. The result for `CCOC(=O)CNc1nc2ccccc2n2c(C)nnc12` reads 1.6%; that for `CCOc1ccc2nc(N(CCCN(C)C)C(=O)c3ccc(C(=O)c4ccccc4)cc3)sc2c1`, 48.2%. As to `O=C(CCCN1C(=O)/C(=C/c2ccco2)SC1=S)Nc1ccccc1`, the inhibition was 68.6% (active). Take `COc1ccc(CNC(=O)[C@H](Cc2c[nH]c3ccccc23)NC(C)=O)cc1OC`: the inhibition is 10.9%. In the case of `O=C(/C=C/c1ccccc1)Nc1nnc(SCC(=O)c2ccc3ccccc3c2)s1` it was 69.7% (active); in that of `O=c1cc(C(F)(F)F)[nH]c(=O)n1C1CCCCC1`, -23.2%.

`COC(=O)C1=C(C(=O)OC)[C@@H]2N(C)c3ccccc3[C@@]23C[C@@H](C(=O)OC)N(C(=O)c2ccco2)C3=N1`: the inhibition was 30%.

With `COC(=O)c1ccc(Sc2ccc(F)cc2)c(N)c1`, the inhibition is -11%. For the compound `COc1ccc(C2C(C#N)=C(/N=C/N3CCOCC3)OC3=C2C(=O)CC(C)(C)C3)cc1OC` (stereo unspecified), the inhibition is -7.65%. In the case of `CC(C)C[C@H](NC(=O)Nc1cccc(C(F)(F)F)c1)C(=O)O` it was 29.7%; in that of `CC(Oc1ccccc1)C(=O)NN1Cc2ccccc2C1=N` (stereo unspecified), 16.1%. Turning to `C[C@@]12C(=O)N(c3cccc(Br)c3)C(=O)N1[C@H](c1ccc(Cl)cc1)[C@@H]1C(=O)N(C3CCCCC3)C(=O)[C@@H]12`, the inhibition is 49.2%. Consider `C=CCNC(=O)/C(=C\c1cccc([N+](=O)[O-])c1)NC(=O)c1ccccc1`, for which the inhibition was 22.1%. As for `C/C(CC(=O)Nc1ccc(N(C)C)cc1)=N\NC(=O)c1ccccc1F`, the inhibition is 11.6%.

As for `S=c1[nH]c(-c2cccs2)cn1-c1ccccc1`, the inhibition is -16.2%.

For `Cc1c(CN2CCC(CO)(CCOc3ccccc3)CC2)[nH]c2ccc(Cl)cc12`, the inhibition was 89.6% (active). In the case of `COc1ccc(-c2c(C)cc3oc(=O)cc(-c4ccccc4)c3c2C)cc1F` it was 2.64%.

Regarding `CCOC(=O)COn1c(=O)c(-c2ccc(OCC)cc2)[n+]([O-])c2ccccc21`, the inhibition was -23.1%.

With `COc1ccc(CCN2CC(C(=O)NCCN3CCNC3=O)CCC2=O)cc1` (stereo unspecified), the inhibition is 7.59%. In the case of `COc1ccccc1NC(=O)c1cc(Cl)nc2ccccc12` it was -6.72%. For the compound `COc1ccc(C(=O)NC(C)Cn2nc(C)cc2C)cc1OC1CCN(C(C)=O)CC1` (stereo unspecified), the inhibition is 2.18%.

`Cc1cc2cc3c(cc2nc1SCC(=O)Nc1c(C)cccc1C)CCC3`: the inhibition was 56.1% (active). `CCN(CC)CCn1cnc2c1c(=O)[nH]c(=O)n2Cc1ccccc1`: the inhibition was 14.5%. In the case of `O=C(N/N=C/c1ccc([N+](=O)[O-])cc1)c1c[nH]c2ccccc12` it was 12%; in that of `Cc1c(CC(=O)NCCCCCC(=O)O)c(=O)oc2cc3occ(-c4ccccc4)c3cc12`, 7.02%; in that of `Cn1ccsc1=NC(=O)c1cc(S(=O)(=O)N2CCOCC2)ccc1Cl`, 28%. The result for `COc1ccc(CCNC(=O)/C(C#N)=C2\N=C(NC(=O)c3cccs3)c3ccccc32)cc1` reads -11.7%; that for `COC(=O)c1ccc(C2C3=C(Nc4nnnn42)c2ccccc2OC3)cc1` (stereo unspecified), 14.2%; that for `CCCNc1c(N)c(=O)c1=O`, 12.6%. In the case of `NC(=O)Nc1ccc(C(=O)OCC(=O)NC2CCCc3ccccc32)cc1` (stereo unspecified) it was -3.47%; in that of `c1ccc(C2CCC(N3CCC(N4CCCCC4)CC3)CC2)cc1` (stereo unspecified), 91.3% (active). With `Cc1noc(C)c1C(=O)NCC1COc2ccccc2O1` (stereo unspecified), the inhibition is 26.4%. The result for `CCOC(=O)NC(=O)C(=CNc1cccc(OC)c1)C(=O)NC(=O)OCC` reads 9.28%; that for `Cn1nnnc1-c1cc(Cl)cc(Cl)c1`, 16.3%.

With `COc1ccc(/C=C/C(=O)Nc2ccc(C)cc2)cc1S(=O)(=O)N1CCOCC1`, the inhibition is 18.3%.

The values above are taken from PubChem BioAssay AID485346 (Sanford-Burnham Center for Chemical Genomics, 2010).
